# Inconclusive results are not listed. A call without a number means that no potency is given here. Values without a mark were called inactive. Calls of active or inactive are those of the source. The call rests on the fitted dose curve; in most records, active means well fitted cell-killing curve with a large enough effect in the repeat runs; inconclusive means weak or mixed curves, or effect the other way; inactive means flat fitted curve, though single readings scatter.
# Assay: qHTS assay to identify small molecule antagonists of the constitutive androstane receptor (CAR) signaling pathway - cell viability counter screen (AID 1224837); further: nearly all actives have a fitted effect of over 45% in size
# Conditions: HepG2-CYP2B6-hCAR viability, CellTiter-Fluor, 23 h, co-treated with 50 nM CITCO; series mostly up to 92.4 µM
# Source text: National Center for Advancing Translational Sciences [NCATS]
# NIH Chemical Genomics Center [NCGC]
# U.S. Environmental Protection Agency [EPA]
# National Institutes of Environmental Health Sciences [NIEHS]
# National Toxicology Program [NTP]
# U.S. Food and Drug Administration [FDA]
# The constitutive androstane receptor (CAR) is a nuclear receptor which regulates multiple drug metabolizing enzymes (DMEs) and transporters. Activating CAR will generally increase the transcription and subsequent translation of CYP2B6 and CYP3A4. These two DMEs represent about 50% of the drug metabolizing potential in the body. When CAR is deactivated, the metabolizing potential in the body will decrease, subsequently increasing the toxicity in the body or lowering the therapeutic potential of a pro-drug. Recently, there have also been studies performed indicating CARs role in energy metabolism and cancer therapy. Therefore, inhibiting CARs activity could have a potential effect on diabetes and cancer. Identifying environmental toxins and compounds which modulate CAR, through the use of the Tox21 10K compound collection, will be an important step in determining the toxicity and potential therapeutic effects these factors will have on the human body. To differentiate true CAR antagonists from cytotoxic substances, the assay is multiplexed with a cell viability assay.
# Tox21 Assay Protocol Summary:
# A double-stable (hCAR and CYP2B6-2.2kb) transfected cell line, derived from human hepatoma (HepG2) cells, was utilized for the duration of the quantitative high-throughput screens. The HepG2-CYP2B6-hCAR cells were dispensed at 2500 cells/4 uL/well in 1536-well white solid bottom plates using a Multidrop Combi. After the assay plates were incubated at 37 C/5% CO2 for 4 hrs, 23 nL of compounds at 15 concentrations (from 5-48 columns) or positive control (from 1 to 4 columns) were transferred to the assay plates using a Pintool station. One uL of CITCO (final concentration = 50 nM) was added, using a Flying Reagent Dispenser, inside each well. After a 23 hr incubation period at 37 C/5% CO2, 1 uL of CellTiter-Fluor reagent was added into each well of the assay plates using a Flying Reagent Dispenser. The fluorescence intensity in the plates was then measured using a ViewLux plate reader.
# Potency means the concentration at half of the fitted maximal effect.
Structure (SMILES),Potency,"activity change, negative = cytotoxicity"
Cc1cc(NC(=O)C2=C(O)c3ccccc3S(=O)(=O)N2C)no1,inactive,
CC(C)C(=O)OCc1cccc(OC(=O)[C@@H]2N3C(=O)[C@@H](NC(=O)Cc4ccccc4)[C@H]3SC2(C)C)c1,inactive,
O=C(NCCN1CCOCC1)c1ccc(Cl)cc1,inactive,
CC(C(=O)O)c1ccc2c(c1)CC(=O)c1ccccc1S2 (stereo not given),inactive,
O=C1c2ccccc2C(=O)N1CCl,inactive,
O=C(NCC(O)CO)c1c(I)c(C(=O)NCC(O)CO)c(I)c(N(CCO)C(=O)CO)c1I (stereo not given),inactive,
Oc1cn2c(n1)Nc1ccc(Cl)c(Cl)c1C2,,5.38% [at 19 µM]
CC1=CCC(C(C)C)=CC1,inactive,
CCCCNc1ccc(C(=O)OCCN(C)C)cc1,inactive,
O=C1CC(c2ccc(Cl)cc2)CC(=O)N1,inactive,
C=C(C)C(=O)OCCN(CC)CC,inactive,
CC(C)CCCC(C)(C)O,inactive,
NC(CO)C(=O)NNCc1ccc(O)c(O)c1O (stereo not given),inactive,
O=C(OCc1ccccc1)C(=O)OCc1ccccc1,inactive,
CC(=O)Nc1ccc(S(=O)(=O)Cl)cc1,inactive,
CC(C)C[C@H](NC(=O)CNC(=O)[C@H](Cc1ccc(O)cc1)NC(=O)[C@H](CO)NC(=O)[C@H](Cc1c[nH]c2ccccc12)NC(=O)[C@H](Cc1cnc[nH]1)NC(=O)[C@@H]1CCC(=O)N1)C(=O)N[C@@H](CCCN=C(N)N)C(=O)N1CCC[C@H]1C(=O)NCC(N)=O (stereo in doubt),inactive,
COCCOC(=O)C1=C(C)NC(C)=C(C(=O)OC(C)C)C1c1cccc([N+](=O)[O-])c1 (stereo not given),inactive,
CC[C@H](C)C(=O)O[C@H]1C[C@H](O)C=C2C=C[C@H](C)[C@H](CC[C@@H](O)C[C@@H](O)CC(=O)O)[C@H]21,inactive,
c1ccc2nccnc2c1,inactive,
CCO[Si](CCCS)(OCC)OCC,inactive,

Structure (SMILES),Potency,"activity change, negative = cytotoxicity"
CCCCC(CC)COCCO (stereo not given),inactive,
CCC(C)(CCC(C)C)C(=O)O (stereo not given),inactive,
CC(C)OC(=O)CCCCC(=O)OC(C)C,inactive,
CCCC/C=C\CCCCCCCCCC=O,inactive,
Nc1ccc([N+](=O)[O-])c(N)c1,47.3 µM (active),
O=C1CCCC(=O)O1,inactive,
O=C(CS(=O)Cc1ccco1)NC/C=C\COc1cc(CN2CCCCC2)ccn1 (stereo not given),inactive,
CCN(CC)CC(=O)Nc1c(C)cccc1C,inactive,
CCCC(=O)C(C)=O,inactive,
CCOc1cc([N+](=O)[O-])c(OCC)cc1N1CCOCC1,inactive,
O=C1c2cccc3c2[C@H](CCC3)CN1[C@@H]1CN2CCC1CC2,inactive,
O=C1c2ccccc2C(=O)c2cc(S(=O)(=O)O)ccc21,inactive,
CCCCN,inactive,
CCc1ccc(C=O)cc1,inactive,
OCCN(CCO)c1cccc(Cl)c1,inactive,
C[Si](C)=O,,1.39% [at 8.39 µM]
COc1ccc(OC)c(Cl)c1,inactive,
CC(N)C(=O)OC(C)(C)Cc1ccc(Cl)cc1 (stereo not given),inactive,
NCCN1CCOCC1,inactive,
CCCCCCCCOS(=O)(=O)O,inactive,
